Twelve molecules from PubChem BioAssay (EPA / NIEHS) can be followed below.

The term AC50 denotes the concentration giving half of the maximal activity seen.

Molecules are shown by their SMILES. Inconclusive results are not listed. The source made the active and inactive calls. Rule for the calls, unless noted: active = hit-call score of the fitted dose curve at least 0.9, where 1 is the maximum; inconclusive = response in the unintended direction; inactive = score below 0.9.

The target in experiment [1] is Retinoic acid receptor alpha (Homo sapiens) (UniProt P10276). Kind of experiment: ATG_DR5_RAR_CIS: Attagene CIS-FACTORIAL HepG2 Assay for human Retinoic Acid Receptor Alpha (RARE), DR5 submotif (AID 2282934; active = hit-call score of the fitted dose curve at least 0.9, where 1 is the maximum; inactive = score below 0.9;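 for AC50: reporter responds to endogenous RAR alpha beta and gamma in HepG2 not RARA alone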). Particulars: HepG2 Attagene cis-factorial RARE DR5 reporter, mRNA; actives raise or lower the signal. The essentials: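 HepG2 cells transiently transfected with multiplexed reporter units; DR5 cis-element drives reporter through endogenous transcription factors. After 24 h dosing, reporter mRNA quantified by RT-PCR, fluorescent labeling, HpaI digestion and capillary electrophoresis; bidirectional fitting versus DMSO.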
Sequence of Retinoic acid receptor alpha (Homo sapiens) (P10276 whole entry, looked up): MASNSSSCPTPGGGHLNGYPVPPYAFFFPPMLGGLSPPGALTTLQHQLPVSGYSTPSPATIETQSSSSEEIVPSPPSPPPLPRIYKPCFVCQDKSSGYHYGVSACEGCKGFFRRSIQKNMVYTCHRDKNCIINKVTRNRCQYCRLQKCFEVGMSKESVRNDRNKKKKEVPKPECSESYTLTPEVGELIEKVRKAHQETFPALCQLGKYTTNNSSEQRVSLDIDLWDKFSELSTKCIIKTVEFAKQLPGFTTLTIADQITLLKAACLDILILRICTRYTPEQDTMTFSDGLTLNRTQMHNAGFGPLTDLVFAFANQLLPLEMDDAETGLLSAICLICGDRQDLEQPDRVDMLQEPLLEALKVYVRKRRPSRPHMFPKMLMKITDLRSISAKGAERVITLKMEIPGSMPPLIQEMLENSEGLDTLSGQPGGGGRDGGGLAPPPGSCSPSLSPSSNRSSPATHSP

Experiment [2] in a line: ATG_GAL4_TRANS: Attagene TRANS-FACTORIAL HepG2 Assay for GAL4 (Internal Marker) (AID 2282976). The following applies: HepG2 Attagene TRANS GAL4 internal marker reporter. The essentials: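 Liver HepG2 line bearing multiplexed GAL4-UAS reporter constructs; 24 h chemical treatment. Transcripts were quantified as fluorescent fragments on capillary electrophoresis after RT-PCR and HpaI cut, with activity fitted upward from DMSO.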

The target in experiment [3] is Hepatocyte nuclear factor 4-alpha (Homo sapiens) (UniProt P41235). In words: ATG_HNF4a_TRANS: Attagene TRANS-FACTORIAL HepG2 Assay for human Hepatocyte Nuclear Factor 4 alpha (HNF4a) (AID 2282982). Particulars: HepG2 HNF4a transactivation reporter, mRNA readout. The essentials:
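Endpoint reflects transcriptional activation of a GAL4-UAS reporter by an HNF4a-GAL4 chimera in transfected HepG2 cells, 24 h post-dosing. Fluorescence from RT-PCR products separated by capillary electrophoresis; DMSO baseline.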

Experiment [4] concerns the target human RAR-related Orphan Receptor beta (RORb), RORB (gene 6096) (UniProt Q92753). In words: ATG_RORb_TRANS: Attagene TRANS-FACTORIAL HepG2 Assay for human RAR-related Orphan Receptor beta (RORb) (AID 2283010). In short, it runs like this:
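Transfect HepG2 with multiple GAL4-UAS reporter transcription units; dose chemicals for 24 h; isolate RNA, reverse-transcribe and PCR-amplify reporter sequences; label, digest and resolve fragments by capillary electrophoresis; fit increases relative to DMSO.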

The target of experiment [5] is Nuclear receptor subfamily 1 group I member 3 (Homo sapiens) (UniProt Q14994). In words: ATG_CAR_TRANS: Attagene TRANS-FACTORIAL HepG2 Assay for human Constitutive Androstane Receptor (CAR) (AID 2282969).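 Note: activators raise reporter mRNA above DMSO so AC50 marks induction.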 Particulars: HepG2 Attagene TRANS-FACTORIAL CAR reporter. The essentials:
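Transiently transfected HepG2, multiplex TRANS reporters (CAR-Gal4 chimera driving GAL4-UAS reporter). 24 h dosing. Readout: reporter transcript by RT-PCR + capillary electrophoresis, fluorescence intensity; positive direction vs DMSO.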

Experiment [6] addresses Oxysterols receptor LXR-alpha (Homo sapiens) (UniProt Q13133). Kind of experiment: ATG_LXRa_TRANS: Attagene TRANS-FACTORIAL HepG2 Assay for human Liver X Receptor alpha (LXRa) (AID 2282980). Particulars: HepG2 Attagene TRANS reporter, LXRa transactivation. The essentials: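 In this multiplexed TRANS system, compounds act on HepG2 cells carrying GAL4-UAS reporter units and a receptor-GAL4 fusion for 24 h. Induced reporter RNA is amplified, fluorescently labelled and sized by capillary electrophoresis, with DMSO as baseline.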

Experiment [7] addresses Nuclear receptor subfamily 4 group A member 2 (Homo sapiens) (UniProt P43354). Kind of experiment: ATG_NURR1_TRANS: Attagene TRANS-FACTORIAL HepG2 Assay for human Nuclear Receptor Related Protein 1 (NURR1) (AID 2282985). The following applies: HepG2 Attagene TRANS reporter, mRNA readout. The essentials:
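Endpoint: reporter mRNA increase relative to DMSO. HepG2 cells transfected with reporter units, treated 24 h; RNA processed by RT-PCR, labelling, HpaI digestion and capillary electrophoresis.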

The target of experiment [8] is human Peroxisome Proliferator-activated Receptor alpha (PPARa), PPARA (gene 5465) (UniProt Q07869). In words: ATG_PPARa_TRANS: Attagene TRANS-FACTORIAL HepG2 Assay for human Peroxisome Proliferator-activated Receptor alpha (PPARa) (AID 2283001). The essentials: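 HepG2, transient MRTU transfection, 24 h treatment. RT-PCR → FAM labelling → capillary electrophoresis. Fit vs DMSO, positive direction.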

Experiment [9] deals with human Peroxisome Proliferator-activated Receptor delta (PPARd), PPARD (gene 5467) (UniProt Q03181). In words: ATG_PPARd_TRANS: Attagene TRANS-FACTORIAL HepG2 Assay for human Peroxisome Proliferator-activated Receptor delta (PPARd) (AID 2283002). The essentials:
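HepG2 cells transiently transfected with GAL4-UAS multiplexed reporter units driven by exogenous chimeric NR-GAL4 proteins; 24 h compound exposure. Reporter mRNA measured by RT-PCR, 6-FAM primer extension, HpaI digestion and capillary electrophoresis; gain of signal fitted relative to DMSO.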

Experiment [10] addresses Nuclear receptor subfamily 1 group I member 2 (Homo sapiens) (UniProt O75469). In words: ATG_PXR_TRANS: Attagene TRANS-FACTORIAL HepG2 Assay for human Pregnane X Receptor (PXR) (AID 2283008). The essentials:
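HepG2 transfected (FuGene 6) with GAL4-UAS reporter units + PXR-Gal4 chimera; dosed 24 h. Total RNA → oligo(dT) RT → PCR → 6-FAM primer extension → HpaI cut → CE. Gain-of-signal vs DMSO.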

Experiment [11] addresses human RAR-related Orphan Receptor gamma (RORg), RORC (gene 6097) (UniProt P51449). Kind of experiment: ATG_RORg_TRANS: Attagene TRANS-FACTORIAL HepG2 Assay for human RAR-related Orphan Receptor gamma (RORg) (AID 2283011). The essentials:
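Chimeric RORg-Gal4 transactivation in transfected HepG2; 24 h exposure; RT-PCR/capillary electrophoresis readout of reporter mRNA, DMSO baseline.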

For experiment [12], the target named is human Vitamin D Receptor (VDR), VDR (gene 7421) (UniProt P11473). Kind of experiment: ATG_VDR_TRANS: Attagene TRANS-FACTORIAL HepG2 Assay for human Vitamin D Receptor (VDR) (AID 2283022). The essentials: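 Multiplexed TRANS reporter in HepG2; 24 h treatment; reporter mRNA by RT-PCR plus capillary electrophoresis; upregulation scored relative to DMSO.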
Experiment [13] is described as follows: TOX21_p53_BLA_p2_viability: Viability Assessment in the Tox21 HCT-116 p53 Agonism Beta-lactamase Assay, Phase 2 (AID 2283591).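 Note: compound exposure lasted 16 h at 37 °C; actives lower the ATP signal meaning cytotoxicity.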 In short, it runs like this:
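HCT116 p53-bla cells, 4000/well, dosed after 5 h plating (217-fold dilution of DMSO stocks) and incubated 16 h at 37C. Viability taken as cellular ATP by CellTiter-Glo luminescence after 30 min RT; signal loss marks cytotoxicity.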

A short description of experiment [14]: TOX21_p53_BLA_p3_viability: Viability Assessment in the Tox21 HCT-116 p53 Agonism Beta-lactamase Assay, Phase 3 (AID 2283593).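 Note: cells exposed to compound for 16 h before reading.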 The essentials:
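HCT116 cells, 4000/well, dosed 5 h after plating by pin transfer (217-fold dilution from DMSO stock) and incubated 16 h at 37C, 5% CO2. Viability read as ATP luminescence with CellTiter-Glo after 30 min at room temperature.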

In experiment [15] the target is Cellular tumor antigen p53 (Homo sapiens) (UniProt P04637). In words: TOX21_p53_BLA_p3_ratio: Tox21 HCT-116 p53 Agonism Beta-lactamase Assay, Ratio, Phase 3 (AID 2283596). In short, it runs like this: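 Cells were seeded at 4000/well, rested 5 h at 37C, then dosed with DMSO compound solutions (217-fold dilution) for 16 h. CCF4-AM substrate was loaded for 2 h at room temperature, and the 460/530 nm emission ratio was fitted for gain of signal versus DMSO.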
Sequence of Cellular tumor antigen p53 (Homo sapiens) (P04637 whole entry, looked up): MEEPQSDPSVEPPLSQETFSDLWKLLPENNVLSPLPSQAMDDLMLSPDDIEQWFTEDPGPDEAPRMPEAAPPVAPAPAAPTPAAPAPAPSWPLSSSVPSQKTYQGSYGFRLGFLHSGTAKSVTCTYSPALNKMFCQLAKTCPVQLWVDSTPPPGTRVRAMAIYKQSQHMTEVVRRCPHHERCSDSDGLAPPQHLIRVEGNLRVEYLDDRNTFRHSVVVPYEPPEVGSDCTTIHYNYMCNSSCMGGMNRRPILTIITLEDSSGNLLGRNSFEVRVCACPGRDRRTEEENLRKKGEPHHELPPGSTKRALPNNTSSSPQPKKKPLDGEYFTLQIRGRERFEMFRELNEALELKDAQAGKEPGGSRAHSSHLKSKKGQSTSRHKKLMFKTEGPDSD

A short description of experiment [16]: TOX21_p53_BLA_p4_viability: Viability Assessment in the Tox21 HCT-116 p53 Agonism Beta-lactamase Assay, Phase 4 (AID 2283597).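 Note: hits lower the luminescence signal meaning cytotoxicity.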 In short, it runs like this: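 In this multiplexed secondary endpoint, HCT116 cells (4000 per well, compound at 5 h, 16 h treatment) received CellTiter-Glo after the beta-lactamase read. Luminescence after 30 min RT reflects ATP, and falling signal marks cytotoxicity.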

A short description of experiment [17]: CCTE_Harrill_HTTr_Viability_MCF7: CCTE's 6-hour Cell Viability Assessment for the High-Throughput Transcriptomics (HTTr) Platform, in MCF-7 cells cultured in DMEM + 10% fetal bovine serum, Harrill Lab (AID 2284010; active = hit-call score of the fitted dose curve at least 0.9, where 1 is the maximum; inactive = score below 0.9). The essentials:
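Read-out is propidium iodide gain of signal by high-content imaging, reflecting membrane integrity loss. Measurements are taken 6 h after dosing, eight concentrations per chemical, with DMSO serving as baseline for bidirectional curve fitting.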

The target of experiment [18] is Bile acid receptor (Homo sapiens) (UniProt Q96RI1). Kind of experiment: ATG_IR1_CIS: Attagene CIS-FACTORIAL HepG2 Assay for human Nuclear Receptor Subfamily 1 Group H Member 4 (NR1H4), IR1 submotif (AID 2282946; active = hit-call score of the fitted dose curve at least 0.9, where 1 is the maximum; inactive = score below 0.9). Particulars: IR1 reporter transcription, actives raise or lower the signal. In short, it runs like this:
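Fluorescence of capillary-separated, HpaI-digested RT-PCR reporter products gave IR1-element mRNA induction in HepG2 cells 24 h after dosing. Endogenous transcription factors drove the cis-regulated reporters; activity was fitted bidirectionally against DMSO.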

Experiment [19] in a line: ATG_XTT_Cytotoxicity: Cytotoxicity Assessment in the Attagene TRANS-FACTORIAL HepG2 Assay (AID 2283584).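 For AC50: XTT signal for cell number as viability in transfected HepG2 cells; cells exposed to compound for 24 h before reading; active means loss of viability signal versus DMSO baseline.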 In short, it runs like this: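 24 h chemical exposure of reporter-transfected HepG2; XTT signal loss vs DMSO indicates cytotoxicity.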
Experiment [20] has as its target Oxysterols receptor LXR-beta (Homo sapiens) (UniProt P55055). In words: ATG_LXRb_TRANS: Attagene TRANS-FACTORIAL HepG2 Assay for human Liver X Receptor beta (LXRb) (AID 2282981). Particulars: HepG2 Attagene TRANS GAL4-LXRb reporter, mRNA. The essentials:
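Multiplexed reporter assay, HepG2, 24 h dosing. Fluorescence of labelled RT-PCR products after capillary electrophoresis gives transcript level; positive fitting direction relative to DMSO.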

Sequence of human RAR-related Orphan Receptor gamma (RORg), RORC (gene 6097) (P51449 whole entry, looked up, the tested form may be a part): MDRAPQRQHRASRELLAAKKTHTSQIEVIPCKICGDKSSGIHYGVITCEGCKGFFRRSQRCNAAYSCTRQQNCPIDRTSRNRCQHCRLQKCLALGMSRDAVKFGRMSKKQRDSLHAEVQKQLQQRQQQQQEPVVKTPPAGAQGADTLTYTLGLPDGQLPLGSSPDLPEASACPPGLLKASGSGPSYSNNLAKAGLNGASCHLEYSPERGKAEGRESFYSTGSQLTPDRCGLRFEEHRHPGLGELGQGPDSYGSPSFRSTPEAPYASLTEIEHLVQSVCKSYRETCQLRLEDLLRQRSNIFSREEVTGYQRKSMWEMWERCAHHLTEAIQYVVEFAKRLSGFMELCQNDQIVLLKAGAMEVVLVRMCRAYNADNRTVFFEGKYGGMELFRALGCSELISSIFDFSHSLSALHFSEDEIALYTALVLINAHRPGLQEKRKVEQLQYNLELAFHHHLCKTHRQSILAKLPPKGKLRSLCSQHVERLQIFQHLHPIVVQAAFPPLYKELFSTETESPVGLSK
Sequence of Nuclear receptor subfamily 4 group A member 2 (Homo sapiens) (P43354 whole entry, looked up): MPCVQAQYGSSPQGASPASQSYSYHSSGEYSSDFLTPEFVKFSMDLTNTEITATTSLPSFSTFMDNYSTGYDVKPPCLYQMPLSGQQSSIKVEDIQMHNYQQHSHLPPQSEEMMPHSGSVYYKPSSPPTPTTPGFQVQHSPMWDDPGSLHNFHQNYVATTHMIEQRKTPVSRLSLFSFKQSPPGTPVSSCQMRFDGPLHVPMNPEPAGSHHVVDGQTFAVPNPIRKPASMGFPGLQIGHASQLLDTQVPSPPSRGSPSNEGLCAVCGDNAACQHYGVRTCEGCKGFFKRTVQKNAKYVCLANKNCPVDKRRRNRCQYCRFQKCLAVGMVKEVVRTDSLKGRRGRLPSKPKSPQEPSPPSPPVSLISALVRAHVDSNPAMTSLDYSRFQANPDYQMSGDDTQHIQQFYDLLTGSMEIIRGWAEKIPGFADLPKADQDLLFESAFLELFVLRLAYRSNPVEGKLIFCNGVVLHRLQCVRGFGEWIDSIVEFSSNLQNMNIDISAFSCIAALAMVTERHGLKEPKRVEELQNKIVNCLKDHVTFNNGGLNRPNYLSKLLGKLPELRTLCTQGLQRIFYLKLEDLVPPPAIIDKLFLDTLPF
Sequence of human Peroxisome Proliferator-activated Receptor delta (PPARd), PPARD (gene 5467) (Q03181 whole entry, looked up, the tested form may be a part): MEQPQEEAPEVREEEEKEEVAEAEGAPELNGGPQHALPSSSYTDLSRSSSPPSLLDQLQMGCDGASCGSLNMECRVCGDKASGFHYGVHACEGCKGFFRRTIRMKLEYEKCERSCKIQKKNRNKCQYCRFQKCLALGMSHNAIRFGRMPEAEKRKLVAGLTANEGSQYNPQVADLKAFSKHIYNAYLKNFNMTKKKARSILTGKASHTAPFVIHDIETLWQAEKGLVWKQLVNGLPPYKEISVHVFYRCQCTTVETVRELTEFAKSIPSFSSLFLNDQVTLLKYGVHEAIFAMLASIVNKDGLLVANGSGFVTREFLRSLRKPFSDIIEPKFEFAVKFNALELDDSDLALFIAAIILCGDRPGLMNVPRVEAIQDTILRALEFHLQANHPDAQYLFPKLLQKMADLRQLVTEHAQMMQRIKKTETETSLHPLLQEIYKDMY
Sequence of human RAR-related Orphan Receptor beta (RORb), RORB (gene 6096) (Q92753 whole entry, looked up, the tested form may be a part): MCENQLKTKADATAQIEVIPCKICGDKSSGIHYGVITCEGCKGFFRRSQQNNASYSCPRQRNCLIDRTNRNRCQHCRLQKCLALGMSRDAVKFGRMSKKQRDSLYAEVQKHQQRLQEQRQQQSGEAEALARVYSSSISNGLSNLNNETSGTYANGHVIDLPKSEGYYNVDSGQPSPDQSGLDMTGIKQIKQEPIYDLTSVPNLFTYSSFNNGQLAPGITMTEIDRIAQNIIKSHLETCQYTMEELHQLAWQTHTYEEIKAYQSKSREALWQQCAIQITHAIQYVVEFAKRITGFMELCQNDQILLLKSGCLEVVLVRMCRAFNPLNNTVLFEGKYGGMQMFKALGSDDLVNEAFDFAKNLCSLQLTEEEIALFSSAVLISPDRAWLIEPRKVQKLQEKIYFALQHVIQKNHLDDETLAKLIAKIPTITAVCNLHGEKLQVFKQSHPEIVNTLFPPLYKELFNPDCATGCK
Sequence of Hepatocyte nuclear factor 4-alpha (Homo sapiens) (P41235 whole entry, looked up, the tested form may be a part): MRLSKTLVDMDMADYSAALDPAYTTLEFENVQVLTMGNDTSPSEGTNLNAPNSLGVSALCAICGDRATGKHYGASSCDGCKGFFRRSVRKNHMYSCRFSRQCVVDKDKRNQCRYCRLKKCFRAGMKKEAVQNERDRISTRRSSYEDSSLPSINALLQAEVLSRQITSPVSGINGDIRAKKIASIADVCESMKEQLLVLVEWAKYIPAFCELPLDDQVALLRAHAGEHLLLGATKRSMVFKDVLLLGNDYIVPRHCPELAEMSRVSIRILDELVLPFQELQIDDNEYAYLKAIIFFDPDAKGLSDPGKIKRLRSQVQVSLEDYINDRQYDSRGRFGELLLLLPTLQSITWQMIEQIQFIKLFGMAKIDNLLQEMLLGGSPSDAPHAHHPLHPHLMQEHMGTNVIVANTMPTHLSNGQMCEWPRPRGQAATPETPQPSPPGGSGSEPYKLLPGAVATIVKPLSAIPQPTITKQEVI
Sequence of Oxysterols receptor LXR-beta (Homo sapiens) (P55055 whole entry, looked up, the tested form may be a part): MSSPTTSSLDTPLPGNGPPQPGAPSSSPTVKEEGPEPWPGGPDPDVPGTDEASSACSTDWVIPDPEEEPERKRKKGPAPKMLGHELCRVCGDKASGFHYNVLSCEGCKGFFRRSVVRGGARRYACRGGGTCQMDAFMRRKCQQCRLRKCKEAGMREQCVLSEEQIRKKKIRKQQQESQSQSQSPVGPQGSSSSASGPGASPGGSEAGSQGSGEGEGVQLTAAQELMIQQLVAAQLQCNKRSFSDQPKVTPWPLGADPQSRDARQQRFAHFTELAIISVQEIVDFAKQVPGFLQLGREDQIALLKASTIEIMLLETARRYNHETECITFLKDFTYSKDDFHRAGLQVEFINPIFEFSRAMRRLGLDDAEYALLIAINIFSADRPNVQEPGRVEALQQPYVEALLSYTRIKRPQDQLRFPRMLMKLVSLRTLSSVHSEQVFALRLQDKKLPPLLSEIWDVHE
Sequence of Nuclear receptor subfamily 1 group I member 2 (Homo sapiens) (O75469 whole entry, looked up, the tested form may be a part): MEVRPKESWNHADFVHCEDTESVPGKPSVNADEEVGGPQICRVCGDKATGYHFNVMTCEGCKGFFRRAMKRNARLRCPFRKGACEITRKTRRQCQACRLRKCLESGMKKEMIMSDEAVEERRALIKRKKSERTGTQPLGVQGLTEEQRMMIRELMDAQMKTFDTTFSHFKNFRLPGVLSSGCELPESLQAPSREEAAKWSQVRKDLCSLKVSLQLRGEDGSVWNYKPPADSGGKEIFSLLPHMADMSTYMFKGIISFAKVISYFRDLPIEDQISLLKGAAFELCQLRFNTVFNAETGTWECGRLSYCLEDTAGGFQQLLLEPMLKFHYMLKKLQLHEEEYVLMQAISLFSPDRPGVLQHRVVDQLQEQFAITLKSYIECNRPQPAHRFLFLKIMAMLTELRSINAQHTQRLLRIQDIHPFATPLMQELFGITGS
Sequence of Nuclear receptor subfamily 1 group I member 3 (Homo sapiens) (Q14994 whole entry, looked up, the tested form may be a part): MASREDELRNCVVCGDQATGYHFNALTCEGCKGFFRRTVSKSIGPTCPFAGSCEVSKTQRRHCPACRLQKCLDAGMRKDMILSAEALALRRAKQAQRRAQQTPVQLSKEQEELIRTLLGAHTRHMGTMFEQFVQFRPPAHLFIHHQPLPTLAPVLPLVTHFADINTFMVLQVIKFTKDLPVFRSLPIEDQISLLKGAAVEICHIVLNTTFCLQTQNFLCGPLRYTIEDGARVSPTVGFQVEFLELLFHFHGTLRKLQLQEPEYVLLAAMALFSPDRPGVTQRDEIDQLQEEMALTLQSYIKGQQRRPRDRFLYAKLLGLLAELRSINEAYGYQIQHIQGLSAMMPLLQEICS

Consider `C[N+](C)=CCl`, for which the molecule was called inactive in [1], in [2], in experiment [3] and in experiment [4].

Take `CN(C)C(=O)C(c1ccccc1)c1ccccc1`: the molecule was called inactive in experiment [1], in [5], in experiment [2], in experiment [6], in experiment [3] and in experiment [7]. The molecule was classed as inactive in experiment [8], in [9], in experiment [4], in [11], in experiment [12] and in experiment [13]. In addition, the call in experiment [14], in experiment [15], in experiment [16] and in experiment [17] was inactive. In addition, the concentration at half-maximal activity (AC50) in experiment [10] was 4.18 µM (active).

In the case of `O=C(O)C(Br)Br`, the molecule was classed as inactive in experiment [18], in experiment [2], in [3], in experiment [11], in [19] and in experiment [13]. Also, the outcome in [14] and in [16] was inactive.

`CC=Cc1ccc2c(c1)OCO2`: the result in experiment [1], in experiment [5], in [20], in experiment [7], in experiment [9] and in experiment [4] was inactive. Moreover, the outcome in experiment [11], in [12], in [19], in experiment [14], in experiment [15] and in experiment [16] was inactive.

On to `CC1CCC(=O)O1` (centres undefined), for which the molecule was classed as inactive in experiment [3], in experiment [7], in experiment [10], in [4], in experiment [11] and in experiment [15].

In the case of `O=C(CCN1CC1)OCC(CO)(COC(=O)CCN1CC1)COC(=O)CCN1CC1`, the molecule was called inactive in experiment [18], in [2], in [3], in experiment [4], in experiment [19] and in experiment [14]. In addition, the result in experiment [15] was inactive.

For the molecule `COC(=O)COc1ccc(Cl)cc1Cl`, the molecule was classed as inactive in experiment [1], in [2], in experiment [3], in experiment [4], in experiment [11] and in [13]. Also, the call in experiment [14], in experiment [15] and in [16] was inactive.

In the case of `COc1cc(OC)c(OC)cc1C=O`, the outcome in experiment [2], in experiment [7], in experiment [12], in experiment [13], in experiment [14] and in [15] was inactive. The outcome in [16] was inactive.

With `O=C(NC(=O)c1c(F)cccc1F)Nc1ccc(Oc2ccc(C(F)(F)F)cc2Cl)cc1F`, the result in experiment [1], in experiment [18], in [6], in [20], in experiment [8] and in experiment [9] was inactive. Besides, the molecule was called inactive in [10], in experiment [12], in experiment [13], in [14], in [16] and in experiment [17].

On to `O=[N+]([O-])O.O=[N+]([O-])O.[Cd]`, for which the concentration at half-maximal activity (AC50) is 2.08 µM (active) in experiment [1], 12.3 µM (active) in [19] and 59.2 µM (active) in experiment [13]. Also, the molecule was called inactive in experiment [2], in experiment [20], in experiment [7], in [4], in experiment [14] and in experiment [16].

In the case of `NNc1ccccc1`, the result in experiment [5], in experiment [20], in [7], in experiment [8] and in experiment [19] was inactive.

On to `Cc1ccc(C)c2ccccc12`, for which the outcome in experiment [18], in experiment [5], in [6], in experiment [20], in [7] and in [8] was inactive. In addition, the result in [9] and in [4] was inactive.
